Entries with a potency or affinity are not part of this list. Calls of active or inactive are those of the source.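 The calls were made as follows: active = compounds lowering ATP signal whose fitted half-maximal concentration is at most twice the top tested dose; inconclusive = flat fit with 30 to 70% loss, or bad fit; inactive = the rest.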
assay: A375 melanoma cell viability loss, dose response, counter-screen for MITF inhibitor project, CellTiter-Glo luminescence, dry powder, set 4 (AID 624364); settings: CellTiter-Glo ATP luminescence, 24 h; series mostly up to 35 µM; activity change, negative = viability loss: at the top concentration

| Compound | activity change, negative = viability loss |
| --- | --- |
| CN1CCN(C2=C(NS(=O)(=O)c3cccs3)C(=O)c3ccccc3C2=O)CC1 | 11.9% (inactive) |
| C=CCNC1=C(NCC=C)C(=O)c2ccccc2C1=O | 5.25% (inactive) |
| O=C(NC1=C(N2CCN(c3ccccc3)CC2)C(=O)c2ccccc2C1=O)c1ccccc1 | -4.59% (inactive) |
| COc1ccc(C2=C(NC(=O)c3ccc(OC)cc3-c3cccc(OC)c3)C(=O)c3ccccc3C2=O)cc1 | -0.494% (inactive) |
| C=CCNC1=C(NCCCN2CCOCC2)C(=O)c2ccccc2C1=O | 0.041% (inactive) |
